# Compound activity: PubChem BioAssay, several laboratories
# Hits are enriched below; roughly 4.9% of the tested compounds scored in any of these assays.
# SKKanGAS inh = SKKanGAS growth inhibition; S. pyogenes SKKanGAS, kanamycin growth, BacTiter-Glo, 6 h; inhibition, % at 7.5 µM; actives 1.3% (n = 300,000); AID 1662;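 active means mean replicate score, as percent of positive control median, at least 50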;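 further: strain carries kanamycin resistance gene driven by streptokinase promoter and grows in 40 µg/ml kanamycin; loss of luminescence reflects streptokinase promoter inhibition or plain growth inhibition; 0% = median of DMSO wells and 100% = positive control at its reference dose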
# NLRP3 yeast inh = inhibitors of NALP3 inflammasome in yeast. Yeast reconstituted NLRP3/ASC/caspase-1, beta-gal luminescence, 24 h. inhibition, % at 10 µM. actives 0.39% (n = 330,000). AID 2825;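 active means inhibition of 50% or more; inactive means inhibition below 50%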;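 further: plate controls were induced DMSO wells for no effect and uninduced yeast grown without galactose for full effect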
# tim23-1 inh = inhibits growth of tim23-1 mutant yeast; S. cerevisiae tim23-1 growth, BacTiter-Glo luminescence, 24 h; inhibition, % at 20 µM; actives 1.3% (n = 330,000); AID 463212;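 active means growth inhibition of the mutant yeast at or above 50%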;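 further: temperature-sensitive mutant grown at 25 °C; plate controls were DMSO-treated mutant yeast for no effect and medium wells lacking yeast for full effect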
# NALP1 inh = blocks the NALP1 inflammasome reconstituted in yeast. actives 0.61% (n = 280,000). S. cerevisiae NALP1/ASC/caspase-1 growth, X-gal OD620, 72 h. inhibition, % at 10 µM. AID 2071; in the data active means inhibition mostly above about 24%, no sharp cut-off; inactive means mostly below about 32%
# TIM10 inh = growth inhibitors of TIM10 yeast strain; S. cerevisiae TIM10 strain growth, BacTiter-Glo luminescence, 24 h; inhibition, % at 10 µM; actives 1.4% (n = 330,000);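 active means inhibition of 40% or more at the single tested concentration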;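 further: wild-type TIM10 isogenic control strain grown at permissive 25 °C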
# tim10-1 inh = tim10-1 yeast growth inhibition; S. cerevisiae tim10-1 ts strain growth, BacTiter-Glo, 24 h; actives 2.2% (n = 330,000); inhibition, % at 20 µM;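 active means inhibition of at least 40%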;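 further: mutant grown at 25 °C; 0% = DMSO wells with yeast and 100% = wells holding no yeast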
# tim10-1 confirm = confirmation of tim10-1 mutant yeast growth inhibitors; shares compounds with tim10-1 inh; S. cerevisiae tim10-1 ts strain growth, BacTiter-Glo, 24 h; inhibition, % at 20 µM; actives 56% (n = 7,400);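 active means inhibition of yeast growth at or above a set limit in either of two repeat tests at 20 µM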;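 further: tim10-1 mutant grown at permissive 25 °C to find synthetic lethal compounds; 0% = DMSO yeast wells and 100% = medium wells without yeast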
# TIM10 conf = confirmation of TIM10 yeast growth inhibitors; actives 63% (n = 4,600); S. cerevisiae tim10 strain growth, BacTiter-Glo luminescence, 24 h; shares compounds with TIM10 inh; inhibition, % at 10 µM;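 active means inhibition of yeast growth at or above a set limit in either of two replicates at 10 µM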;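 further: this counterscreen used the strain with wild-type TIM10; 0% = yeast with DMSO and 100% = medium wells lacking yeast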
# tim23-1 confirm = tim23-1 yeast growth inhibition, confirmed | shares compounds with tim23-1 inh | S. cerevisiae tim23-1 growth, BacTiter-Glo luminescence, 24 h | inhibition, % at 20 µM | actives 83% (n = 4,400);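 active means inhibition above about 39% in either of two replicate wells at 20 µM, limit read from the data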;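 further: temperature-sensitive tim23-1 mutant grown at 25 °C; 0% = DMSO wells with yeast and 100% = medium wells without yeast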
# * marks the source's active call; other numbers are inactive results; . = not tested or not shown.
SMILES,SKKanGAS inh,NLRP3 yeast inh,tim23-1 inh,NALP1 inh,TIM10 inh,tim10-1 inh,tim10-1 confirm,TIM10 conf,tim23-1 confirm
CCOC(=O)[C@H]1[C@H]2COc3cc(OC)ccc3[C@@H]2N2C(=O)[C@@H](CO)NC(=O)[C@@]12C,.,1,11,.,2,-2,.,.,.
O=C1/C(=C/c2ccccc2O)SC(=S)N1Cc1cccnc1,-3,17,1,11,10,23,.,.,.
O=C(O/N=C(\c1ccccc1)c1ccncc1)c1ccccc1F,-6,10,51*,-4,30,50*,37*,.,61*
N#C/C(=C/c1ccc(N2CCCCCC2)o1)c1ccc(F)cc1,65*,32,60*,.,42*,62*,18,58*,69*
NC(=NC(=O)c1ccc(OCC(F)(F)F)nc1)c1ccc(Cl)cc1,-3,14,56*,.,18,68*,48*,.,42*
Cc1ccc(CSc2ncnc3c2cnn3Cc2ccccc2)cc1C,26,7,6,10,-5,-12,.,.,.
Cc1cc(C)c(S(=O)(=O)/N=C2\C=C(Nc3ccc(C(=O)O)cc3)C(=O)c3ccccc32)c(C)c1,112*,28,60*,6,24,43*,35*,.,63*
CC(=O)Nc1ccc(S(=O)(=O)N2CCSC2c2ccc(C)cc2)cc1 (stereo not given),1,12,32,12,42*,41*,28,34*,.
COc1ccc(/C=C2\COc3ccccc3C2=O)cc1OC,-5,36,70*,64,50*,57*,57*,12,58*
N/C(=N\OC(=O)c1cc(-c2ccccc2)nc2ccccc12)c1ccccn1,16,6,81*,7,84*,54*,31*,89*,63*
Cc1c(C(=O)N2CCN(Cc3ccccc3)CC2)sc2ncnc(N3CCOCC3)c12,10,-4,29,39,-3,27,.,.,.
Fc1ccc(COc2ccc(C(=S)N3CCCC3)cc2)cc1,9,36,31,26,19,14,.,.,.
COc1cc(/C=C/c2cc(C(=O)O)c3ccccc3n2)cc(OC)c1O,9,14,25,5,25,21,.,.,.
COc1ccccc1C/C(N)=N/OC(=O)COc1ccc(C)cc1,3,23,17,.,28,14,.,.,.
CCN1CCN(c2ccc(N3CCN(S(=O)(=O)c4ccc(C)c([N+](=O)[O-])c4)CC3)nn2)CC1,2,23,-18,.,4,-28,.,.,.
O=C(NCc1ccccn1)c1cc(S(=O)(=O)N2CCCCC2)ccc1Cl,.,0,25,.,10,20,.,.,.
S=c1[nH]nc(C2CCCCC2)n1/N=C/c1ccccc1Cl,18,23,64*,8,27,58*,29*,.,61*
COc1ccccc1C/C(N)=N/OC(=O)COc1cccc2ccccc12,-11,21,65*,9,74*,58*,64*,62*,73*
O=C(COc1c(Br)cc(Br)c2cccnc12)N1CCCCC1,5,3,32,5,-10,34,.,.,.
CCCOc1ccc(-c2c(=O)n(O)c3ccccc3[n+]2[O-])cc1,1,30,37,15,25,16,.,.,.
CC(Oc1ccccc1)C(=O)NC1=NCCS1 (stereo not given),7,2,0,7,8,-14,.,.,.
COc1ccc(-c2nc(-c3cccs3)c(-c3cccs3)[nH]2)cc1O,61*,-39,74*,3,26,52*,34*,.,71*
COC(=O)c1ccccc1NC(=S)NC(=O)c1ccccc1C,-1,5,59*,18,70*,71*,65*,69*,-24
CCOC(=O)c1ccc(N=Cc2nc(-c3ccccc3)oc2OC(C)=O)cc1,9,9,58*,-14,45*,71*,55*,68*,83*
Cc1nc(-c2ccc(S(=O)(=O)Nc3ccc(S(N)(=O)=O)cc3)cc2)co1,-4,12,-22,19,-1,-3,.,.,.
SMILES,SKKanGAS inh,NLRP3 yeast inh,tim23-1 inh,NALP1 inh,TIM10 inh,tim10-1 inh,tim10-1 confirm,TIM10 conf,tim23-1 confirm
CCN(CC)CCC#CC1(O)c2ccccc2-c2ccccc21,0,7,8,13,-8,3,.,.,.
COc1ccc(Cn2c(SCc3ccccc3C)nc3cc(OC)c(OC)cc3c2=N)cc1,60*,16,51*,35,3,50*,-27,.,1
Oc1cccc2ccc(Nc3ccccn3)nc12,39,-4,52*,32,13,67*,64*,.,79*
O=c1oc(-c2ccc(Br)o2)nc2ccccc12,-2,12,54*,7,32,46*,16,.,60*
COC(=O)CCC(=O)c1ccc(OC)c(Cl)c1,8,10,-10,.,-20,-37,.,.,.
COCCN(CCOC)S(=O)(=O)c1ccc(C(=O)Nc2nnc(COC)o2)cc1,-4,2,4,-4,0,-4,.,.,.
CN(/N=C/c1ccc(O)cc1O)c1ncc(C(F)(F)F)cc1Cl,11,32,62*,7,11,45*,25,.,56*
Cc1cc(Cl)ccc1OCC(=O)NC(=S)Nc1ccc(Cl)cn1,.,14,-1,6,-1,-19,.,.,.
Cc1ccc(C(=O)NC(C#N)=C(Cl)Cl)cc1,-3,18,69*,-2,45*,51*,41*,30,62*
CCc1ccccc1NC(=O)CSc1nc(C)c(C)o1,4,33,7,19,7,4,.,.,.
NC(=S)N/N=C/c1cccc(/C=N/NC(N)=S)c1,-21,14,-6,5,13,-10,.,.,.
COC(=O)C1=C(C)N(c2cccc(C)c2)C(=O)/C1=C\c1cccs1,-21,22,35,7,9,9,.,.,.
CC(C)CNC(=O)C(=O)NCC1OCCN1S(=O)(=O)c1cccs1 (stereo not given),5,12,8,8,3,11,.,.,.
Cc1ccc2nc(SCc3ccc([N+](=O)[O-])cc3)[nH]c2c1,-14,15,79*,-16,55*,42*,42*,24,79*
O=[N+]([O-])c1ccc(CNc2ccc(Cl)cc2)s1,13,31,61*,.,56*,57*,54*,65*,68*
